Inconclusive results are not listed. Activity calls are given as the source filed them. Rule for the calls, unless noted: active = hit-call score of the fitted dose curve at least 0.9, where 1 is the maximum; inactive = score below 0.9.
What was measured:
[1] = molecular target: Hypoxia-inducible factor 1-alpha (Homo sapiens) (UniProt Q16665); assay: ATG_HIF1a_CIS: Attagene CIS-FACTORIAL HepG2 Assay for human Hypoxia Inducible Factor 1 (HIF1A) (AID 2282951); conditions: HepG2 Attagene cis-factorial HIF1a reporter transcription; actives raise or lower the signal
Hypoxia-inducible factor 1-alpha (Homo sapiens), sequence (Q16665 whole entry, looked up): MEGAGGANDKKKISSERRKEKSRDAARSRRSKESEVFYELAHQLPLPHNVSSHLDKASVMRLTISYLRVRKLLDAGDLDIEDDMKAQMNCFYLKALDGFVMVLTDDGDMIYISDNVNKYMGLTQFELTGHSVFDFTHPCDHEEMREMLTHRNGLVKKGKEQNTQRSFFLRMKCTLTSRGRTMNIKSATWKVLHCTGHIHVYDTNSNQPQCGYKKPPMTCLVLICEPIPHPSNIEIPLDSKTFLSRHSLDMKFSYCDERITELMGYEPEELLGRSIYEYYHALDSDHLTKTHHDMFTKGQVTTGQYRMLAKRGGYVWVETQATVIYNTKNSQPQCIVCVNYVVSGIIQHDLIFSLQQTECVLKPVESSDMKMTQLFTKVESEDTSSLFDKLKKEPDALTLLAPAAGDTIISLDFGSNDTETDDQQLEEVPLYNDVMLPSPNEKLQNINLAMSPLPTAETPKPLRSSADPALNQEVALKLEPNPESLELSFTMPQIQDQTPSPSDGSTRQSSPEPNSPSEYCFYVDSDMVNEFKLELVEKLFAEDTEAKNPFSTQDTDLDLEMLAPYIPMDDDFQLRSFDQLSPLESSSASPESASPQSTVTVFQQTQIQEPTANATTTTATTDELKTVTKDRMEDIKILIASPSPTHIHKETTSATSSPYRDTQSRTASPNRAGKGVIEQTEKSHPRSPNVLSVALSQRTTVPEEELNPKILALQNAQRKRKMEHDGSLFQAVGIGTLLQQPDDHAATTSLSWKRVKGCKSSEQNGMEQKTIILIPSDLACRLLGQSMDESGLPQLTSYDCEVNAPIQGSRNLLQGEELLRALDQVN
Outline: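 After 24 h chemical exposure of reporter-transfected HepG2 cells, reporter cDNA was PCR-amplified, labelled by 6-FAM primer extension (2 min 95 C, 20 s 68 C, 10 min 72 C), HpaI-cut (2 h, 37 C) and analysed by CE.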

[2] = molecular target: Hepatocyte nuclear factor 6 (Homo sapiens) (UniProt Q9UBC0); assay: ATG_HNF6_CIS: Attagene CIS-FACTORIAL HepG2 Assay for human Hepatocyte Nuclear Factor 6 (HNF6) (AID 2282952); conditions: HepG2 Attagene cis-factorial HNF6 reporter transcription; actives raise or lower the signal
Hepatocyte nuclear factor 6 (Homo sapiens), sequence (Q9UBC0 whole entry, looked up, the tested form may be a part): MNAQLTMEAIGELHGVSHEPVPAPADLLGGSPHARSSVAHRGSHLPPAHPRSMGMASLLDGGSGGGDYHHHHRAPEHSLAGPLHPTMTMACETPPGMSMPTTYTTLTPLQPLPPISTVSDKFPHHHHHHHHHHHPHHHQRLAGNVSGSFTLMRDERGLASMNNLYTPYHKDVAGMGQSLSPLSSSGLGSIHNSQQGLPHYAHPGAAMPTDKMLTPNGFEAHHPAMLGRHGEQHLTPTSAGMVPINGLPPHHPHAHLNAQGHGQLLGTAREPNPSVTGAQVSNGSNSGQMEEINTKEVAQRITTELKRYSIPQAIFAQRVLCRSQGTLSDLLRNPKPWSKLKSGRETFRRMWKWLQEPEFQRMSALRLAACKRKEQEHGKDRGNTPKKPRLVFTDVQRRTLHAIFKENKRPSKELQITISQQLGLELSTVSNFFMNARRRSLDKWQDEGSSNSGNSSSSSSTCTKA
Outline: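 Reporter mRNA induction or loss in HepG2 after 24 h exposure; transient cis-MRTU transfection; fragments quantified by capillary electrophoresis; bidirectional analysis, DMSO as negative control.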

[3] = molecular target: Heat shock factor protein 1 (Homo sapiens) (UniProt Q00613); assay: ATG_HSE_CIS: Attagene CIS-FACTORIAL HepG2 Assay for human Heat Shock Transcription Factor 1 (HSE) (AID 2282953); conditions: HepG2 HSE cis-reporter, Attagene RNA transcription; actives raise or lower the signal
Heat shock factor protein 1 (Homo sapiens), sequence (Q00613 whole entry, looked up, the tested form may be a part): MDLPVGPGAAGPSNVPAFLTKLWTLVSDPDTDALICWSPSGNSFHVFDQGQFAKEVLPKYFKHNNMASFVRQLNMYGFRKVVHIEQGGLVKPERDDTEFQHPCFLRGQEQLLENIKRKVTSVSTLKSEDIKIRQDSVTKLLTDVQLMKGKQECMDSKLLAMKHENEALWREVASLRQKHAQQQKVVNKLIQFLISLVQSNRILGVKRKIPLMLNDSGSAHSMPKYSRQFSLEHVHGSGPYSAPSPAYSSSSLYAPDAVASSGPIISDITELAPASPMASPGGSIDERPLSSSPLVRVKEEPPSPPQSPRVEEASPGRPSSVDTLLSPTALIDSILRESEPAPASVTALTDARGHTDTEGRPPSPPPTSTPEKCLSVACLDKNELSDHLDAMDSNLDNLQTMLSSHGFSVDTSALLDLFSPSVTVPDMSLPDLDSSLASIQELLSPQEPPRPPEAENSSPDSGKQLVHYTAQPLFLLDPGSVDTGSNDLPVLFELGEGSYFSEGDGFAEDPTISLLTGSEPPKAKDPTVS
Outline: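 Cells were transfected with cis-element-driven reporter constructs, dosed for 24 h, then total RNA was reverse-transcribed and reporter cDNA amplified, FAM-labelled and digested with HpaI. Fragments were resolved by capillary electrophoresis; gain or loss was fitted against DMSO.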

[4] = ATG_MRE_CIS: Attagene CIS-FACTORIAL HepG2 Assay for human Metal Responsive Element (MRE) (AID 2282954); conditions: HepG2 MRE cis-reporter transcription, Attagene multiplex; actives raise or lower the signal
Outline: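 HepG2 cells transiently transfected with cis-element-driven reporter units; mRNA measured 24 h after dosing. Reporter transcripts quantified by RT-PCR, FAM labelling, HpaI digestion and capillary electrophoresis; bidirectional fit versus DMSO.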

[5] = ATG_PBREM_CIS: Attagene CIS-FACTORIAL HepG2 Assay for human Phenobarbital-responsive Enhancer Module (PBREM) (AID 2282955); conditions: HepG2 PBREM cis-reporter, Attagene multiplexed transcription; actives raise or lower the signal
Outline: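 Measures endogenous factor action on a phenobarbital-responsive enhancer module. HepG2 transiently carrying cis reporters, 24 h treatment, mRNA read-out by RT-PCR plus capillary electrophoresis.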

[6] = molecular target: Paired box protein Pax-6 (Homo sapiens) (UniProt P26367); assay: ATG_Pax6_CIS: Attagene CIS-FACTORIAL HepG2 Assay for human Paired Box 6 (PAX6) (AID 2282956); conditions: HepG2 CIS-FACTORIAL PAX6 reporter transcription, RNA readout; actives raise or lower the signal
Paired box protein Pax-6 (Homo sapiens), sequence (P26367 whole entry, looked up): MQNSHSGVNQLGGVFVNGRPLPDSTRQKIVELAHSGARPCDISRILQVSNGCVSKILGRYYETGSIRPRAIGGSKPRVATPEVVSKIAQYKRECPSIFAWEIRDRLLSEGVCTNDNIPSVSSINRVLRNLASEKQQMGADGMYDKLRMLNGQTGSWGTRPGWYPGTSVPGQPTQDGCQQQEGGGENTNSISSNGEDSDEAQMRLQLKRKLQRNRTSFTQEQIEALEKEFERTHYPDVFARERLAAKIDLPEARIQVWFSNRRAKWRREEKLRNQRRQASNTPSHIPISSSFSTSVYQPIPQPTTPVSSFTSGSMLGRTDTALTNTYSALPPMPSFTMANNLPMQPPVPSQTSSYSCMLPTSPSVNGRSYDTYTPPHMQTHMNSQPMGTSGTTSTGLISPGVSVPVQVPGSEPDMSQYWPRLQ
Outline: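 Multiplexed cis-reporter HepG2 system; 24 h treatment; reporter mRNA read by RT-PCR/CE fluorescence; bidirectional fit vs DMSO.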

[7] = ATG_PXRE_CIS: Attagene CIS-FACTORIAL HepG2 Assay for human Pregnane X Receptor Element (PXRE) (AID 2282957); conditions: HepG2 Attagene CIS-FACTORIAL PXRE reporter, mRNA; actives raise or lower the signal
Outline: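 Transiently transfected HepG2 cells were dosed and incubated for 24 h. RNA was then isolated, DNase-treated, reverse-transcribed and reporter sequences amplified. Labeled, HpaI-digested fragments were quantified by capillary electrophoresis against DMSO.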

[8] = ATG_PPRE_CIS: Attagene CIS-FACTORIAL HepG2 Assay for human Peroxisome Proliferator-activated Response Element (PPRE) (AID 2282958); conditions: HepG2 PPRE cis-element reporter, Attagene transcription factor profiling; actives raise or lower the signal
Outline: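 PPRE activity in HepG2: transient cis-reporter transfection, 24 h compound incubation, reporter mRNA by RT-PCR and CE fluorescence; gain/loss fitted against DMSO.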

[9] = ATG_RORE_CIS: Attagene CIS-FACTORIAL HepG2 Assay for human RAR-related Orphan Receptor Element (RORE) (AID 2282959); conditions: HepG2 Attagene cis-factorial RORE reporter, mRNA; actives raise or lower the signal
Outline: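 A 24-hour exposure of transfected HepG2 hepatoma cells precedes RNA isolation and reporter RT-PCR. Labeled products are digested with HpaI and resolved by capillary electrophoresis, with gain or loss of signal scored relative to DMSO.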

[10] = ATG_Sox_CIS: Attagene CIS-FACTORIAL HepG2 Assay for human SRY-box transcription factor (SOX) (AID 2282960); conditions: HepG2 Attagene cis-factorial SOX reporter, mRNA; actives raise or lower the signal
Outline: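 HepG2, cis reporter units, 24 h exposure. Reporter mRNA: RT-PCR → FAM labelling → HpaI → CE fluorescence. Bidirectional fit vs DMSO.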

[11] = molecular target: Transcription factor Sp1 (Homo sapiens) (UniProt P08047); assay: ATG_Sp1_CIS: Attagene CIS-FACTORIAL HepG2 Assay for human Specificity Protein 1 (Sp1) (AID 2282961); conditions: HepG2 Sp1 cis-reporter transcription, actives raise or lower the signal
Transcription factor Sp1 (Homo sapiens), sequence (P08047 whole entry, looked up, the tested form may be a part): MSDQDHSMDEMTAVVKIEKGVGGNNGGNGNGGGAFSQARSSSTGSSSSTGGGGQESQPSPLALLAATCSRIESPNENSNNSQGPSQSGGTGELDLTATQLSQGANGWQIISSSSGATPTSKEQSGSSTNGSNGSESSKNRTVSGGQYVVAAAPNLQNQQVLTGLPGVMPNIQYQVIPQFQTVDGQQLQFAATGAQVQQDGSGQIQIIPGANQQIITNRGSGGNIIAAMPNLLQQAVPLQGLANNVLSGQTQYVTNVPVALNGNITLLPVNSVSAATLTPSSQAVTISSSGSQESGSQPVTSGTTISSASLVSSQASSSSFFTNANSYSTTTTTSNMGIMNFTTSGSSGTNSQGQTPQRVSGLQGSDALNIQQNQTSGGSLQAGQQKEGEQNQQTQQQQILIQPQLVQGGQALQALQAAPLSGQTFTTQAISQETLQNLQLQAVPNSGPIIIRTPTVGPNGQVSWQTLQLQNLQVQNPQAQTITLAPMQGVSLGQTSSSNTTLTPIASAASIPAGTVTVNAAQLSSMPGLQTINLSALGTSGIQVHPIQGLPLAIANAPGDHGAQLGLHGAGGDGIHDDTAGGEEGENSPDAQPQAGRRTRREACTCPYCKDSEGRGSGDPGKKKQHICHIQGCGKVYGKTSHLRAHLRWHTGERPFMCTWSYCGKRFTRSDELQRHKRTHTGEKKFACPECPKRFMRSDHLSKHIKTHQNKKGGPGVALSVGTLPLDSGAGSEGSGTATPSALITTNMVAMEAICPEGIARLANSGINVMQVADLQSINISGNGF
Outline: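 Liver-derived HepG2 cells, cis-element reporter library, 24 h treatment; RNA isolated, cDNA amplified with reporter-specific primers, FAM-labeled fragments sized on capillary analyzer. DMSO baseline, bidirectional curve fit.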

[12] = ATG_SREBP_CIS: Attagene CIS-FACTORIAL HepG2 Assay for human Sterol Regulatory Element Binding (SREBP) (AID 2282962); conditions: HepG2 Attagene cis-factorial SREBP reporter, mRNA; actives raise or lower the signal
Outline: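 mRNA induction of transfected cis-promoter reporters in HepG2 cells, 24 h post-dose. Detection: RT-PCR with 6-FAM-labelled products, HpaI digest, capillary electrophoresis. DMSO served as negative control and baseline.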

[13] = molecular target: Signal transducer and activator of transcription 3 (Homo sapiens) (UniProt P40763); assay: ATG_STAT3_CIS: Attagene CIS-FACTORIAL HepG2 Assay for human Signal Transducer and Activator of Transcription 3 (STAT3) (AID 2282963); conditions: HepG2, Attagene cis-factorial STAT3 reporter transcription; actives raise or lower the signal
Signal transducer and activator of transcription 3 (Homo sapiens), sequence (P40763 whole entry, looked up): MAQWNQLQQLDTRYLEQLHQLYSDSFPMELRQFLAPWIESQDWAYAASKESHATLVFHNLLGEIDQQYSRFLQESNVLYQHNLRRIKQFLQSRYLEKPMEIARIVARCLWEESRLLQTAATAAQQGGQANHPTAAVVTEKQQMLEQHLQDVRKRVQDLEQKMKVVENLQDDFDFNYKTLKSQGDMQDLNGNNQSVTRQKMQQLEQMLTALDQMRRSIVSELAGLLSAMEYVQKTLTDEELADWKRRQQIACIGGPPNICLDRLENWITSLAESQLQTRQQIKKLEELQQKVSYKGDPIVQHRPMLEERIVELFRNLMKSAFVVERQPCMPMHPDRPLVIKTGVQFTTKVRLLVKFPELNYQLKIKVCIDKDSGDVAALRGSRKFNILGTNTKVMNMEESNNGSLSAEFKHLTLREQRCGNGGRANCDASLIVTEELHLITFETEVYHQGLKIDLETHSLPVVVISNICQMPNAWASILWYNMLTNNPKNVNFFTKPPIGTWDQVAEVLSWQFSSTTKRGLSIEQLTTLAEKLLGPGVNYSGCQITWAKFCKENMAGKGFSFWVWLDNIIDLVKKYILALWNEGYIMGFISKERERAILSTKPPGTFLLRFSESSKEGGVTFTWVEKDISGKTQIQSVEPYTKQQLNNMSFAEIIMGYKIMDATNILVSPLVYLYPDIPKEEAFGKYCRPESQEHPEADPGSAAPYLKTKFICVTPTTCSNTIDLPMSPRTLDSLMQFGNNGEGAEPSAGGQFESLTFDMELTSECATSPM
Outline: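 HepG2 cells transiently transfected with multiple cis-element-driven reporter units report endogenous transcription factor activity. After 24 h compound exposure, reporter mRNA is measured by RT-PCR, 6-FAM labelling, HpaI digestion and capillary electrophoresis. Fitted bidirectionally versus DMSO.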

[14] = ATG_TA_CIS: Attagene CIS-FACTORIAL HepG2 Assay for human TA Basal Promoter (AID 2282964); conditions: HepG2 Attagene CIS-factorial TA basal promoter reporter; actives raise or lower the signal
Outline: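 Steps: transfect HepG2 with MRTUs; dose 24 h; isolate RNA, DNase-treat, reverse-transcribe; PCR and FAM-label reporter cDNA; digest with HpaI 2h at 37 C; run capillary electrophoresis. Activity fitted both directions against DMSO.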

[15] = ATG_TCF_b_cat_CIS: Attagene CIS-FACTORIAL HepG2 Assay for human T-Cell-Factor with beta-catenin (TCF/b-cat) (AID 2282965); conditions: HepG2 TCF/beta-catenin cis-reporter transcription, actives raise or lower the signal
Outline: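 HepG2, transient MRTU transfection, cis-element-driven reporters (endogenous TFs). 24 h compound exposure. Readout: reporter mRNA by RT-PCR + 6-FAM primer extension, HpaI digest, capillary electrophoresis. Gain/loss fit vs DMSO baseline.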

[16] = ATG_TAL_CIS: Attagene CIS-FACTORIAL HepG2 Assay for human TAL Basal Promoter (AID 2282966); conditions: HepG2 Attagene cis-factorial TAL promoter reporter; actives raise or lower the signal;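 note: background control endpoint measuring basal TAL promoter reporter mRNA not a specific factor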
Outline: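 Readout: reporter mRNA, fluorescence by CE. System: HepG2, transient multi-reporter transfection, endogenous TF activity. Exposure: 24 h. Analysis: bidirectional, DMSO-normalized; background control.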

[17] = ATG_TGFb_CIS: Attagene CIS-FACTORIAL HepG2 Assay for human Transforming Growth Factor (TGF) (AID 2282967); conditions: HepG2 Attagene CIS TGFb reporter, mRNA transcription; actives raise or lower the signal
Outline: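 Cells were dosed for 24 hours, after which total RNA was reverse-transcribed and reporter sequences amplified, labeled and sized by capillary electrophoresis. Activity was fitted in both directions against DMSO.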

[18] = ATG_VDRE_CIS: Attagene CIS-FACTORIAL HepG2 Assay for human Vitamin D Receptor Element (VDRE) (AID 2282968); conditions: HepG2 VDRE cis-reporter transcription, actives raise or lower the signal
Outline: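 Transiently transfected HepG2 cells carrying cis-regulated reporter transcription units were exposed for 24 h. Reporter mRNA was measured by RT-PCR with fluorescent labelling and capillary electrophoresis, and fitted in both directions against DMSO.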

[19] = molecular target: Nuclear receptor subfamily 1 group I member 3 (Homo sapiens) (UniProt Q14994); assay: ATG_CAR_TRANS: Attagene TRANS-FACTORIAL HepG2 Assay for human Constitutive Androstane Receptor (CAR) (AID 2282969; active = hit-call score of the fitted dose curve at least 0.9, where 1 is the maximum;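 note: activators raise reporter mRNA above DMSO so AC50 marks induction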); conditions: HepG2 Attagene TRANS-FACTORIAL CAR reporter
Nuclear receptor subfamily 1 group I member 3 (Homo sapiens), sequence (Q14994 whole entry, looked up, the tested form may be a part): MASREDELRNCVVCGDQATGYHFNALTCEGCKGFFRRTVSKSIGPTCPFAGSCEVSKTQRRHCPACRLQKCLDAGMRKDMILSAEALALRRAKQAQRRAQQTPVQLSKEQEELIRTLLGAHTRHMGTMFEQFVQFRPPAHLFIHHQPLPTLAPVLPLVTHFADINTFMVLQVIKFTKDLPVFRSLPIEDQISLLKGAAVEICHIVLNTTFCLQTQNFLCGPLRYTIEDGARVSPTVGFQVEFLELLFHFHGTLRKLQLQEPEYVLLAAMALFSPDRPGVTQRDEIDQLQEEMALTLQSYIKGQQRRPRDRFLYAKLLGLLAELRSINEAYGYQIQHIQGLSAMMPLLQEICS
Outline: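 HepG2 cells transiently transfected with GAL4-UAS reporter units; TRANS format reads activity of exogenous chimeric NR-Gal4 protein. After 24 h dosing, reporter mRNA quantified by RT-PCR, 6-FAM labelling and capillary electrophoresis; gain of signal fitted against DMSO.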

[20] = molecular target: Estrogen receptor (Homo sapiens) (UniProt P03372); assay: ATG_ERa_TRANS: Attagene TRANS-FACTORIAL HepG2 Assay for human Estrogen Receptor alpha (ERa) (AID 2282970; active = hit-call score of the fitted dose curve at least 0.9, where 1 is the maximum); conditions: HepG2 Attagene TRANS ERa GAL4 reporter, mRNA
Estrogen receptor (Homo sapiens), sequence (P03372 whole entry, looked up, the tested form may be a part): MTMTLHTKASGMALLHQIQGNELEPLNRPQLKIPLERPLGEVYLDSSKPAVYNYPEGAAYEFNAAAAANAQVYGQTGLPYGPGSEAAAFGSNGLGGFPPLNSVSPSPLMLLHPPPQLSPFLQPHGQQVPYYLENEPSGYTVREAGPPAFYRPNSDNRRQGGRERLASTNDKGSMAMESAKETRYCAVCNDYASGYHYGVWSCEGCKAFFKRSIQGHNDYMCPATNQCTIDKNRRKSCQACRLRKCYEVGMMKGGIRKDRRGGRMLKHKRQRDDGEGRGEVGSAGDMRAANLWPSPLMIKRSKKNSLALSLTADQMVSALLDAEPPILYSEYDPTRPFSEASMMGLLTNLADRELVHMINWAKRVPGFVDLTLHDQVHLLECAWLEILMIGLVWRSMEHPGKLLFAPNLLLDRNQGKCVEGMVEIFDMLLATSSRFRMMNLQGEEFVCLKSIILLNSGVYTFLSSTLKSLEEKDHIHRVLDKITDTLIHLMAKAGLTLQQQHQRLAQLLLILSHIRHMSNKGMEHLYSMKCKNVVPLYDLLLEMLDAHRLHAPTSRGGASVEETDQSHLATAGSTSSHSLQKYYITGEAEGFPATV
Outline: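 Transactivation via ERa-Gal4 chimera in HepG2; 24 hour incubation; reporter mRNA detected by fluorescence RT-PCR and capillary electrophoresis.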

Measured: AC50

Cc1cc(Cl)ccc1OCCCC(=O)O
not listed: [19] | [20]
inactive: all other assays above

ClCc1ccccc1CCl
active: [2] 23.1 µM | [3] 21.7 µM | [6] 25.7 µM | [7] 18.3 µM | [10] 22.6 µM | [11] 33.4 µM | [13] 33.4 µM | [15] 22.4 µM | [16] 16.5 µM | [18] 13.5 µM
inactive: all other assays above

N#CCC#N
not listed: [19] | [20]
inactive: all other assays above

Source: PubChem BioAssay (EPA / NIEHS)
